DAX1 inh-1: DAX1 (NR0B1) inhibition, primary screen | HEK293T StAR-luciferase reporter, SF-1/DAX-1 repression relief | inhibition, % at 6.8 µM | 370,000 compounds, 1.1% hits;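 active = inhibition above the mean over all tested compounds plus 3 SD, cut at about 3.6% in these data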;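 also: 0% = DAX-1 cells with DMSO and 100% = cells lacking DAX-1 with DMSO; higher inhibition means more luminescence from relief of DAX-1 repression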
hcDAF-12 act: activates DAF-12 receptor from parasite H. contortus; HEK293 hcDAF-12 lit1-tk-luc reporter, luminescence; 0% DMSO, 100% Δ7-dafachronic acid; activation, % at 6.8 µM; AID 652067; 370,000 compounds, 1.4% hits;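 active = activation above the mean of all tested compounds plus 3 SD, cut at about 5.5% in these data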;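 also: 100% = response to 3 µM Δ7-dafachronic acid high control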
hgDAF-12 ag: activates the H. glycines DAF-12 receptor ligand-binding domain | activation, % at 6.8 µM | 370,000 compounds, 1.8% hits | HEK293 GAL4-hgDAF12 UAS-luciferase reporter, agonist luminescence; normalized to butyrate control;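 active = activation above a cutoff set at the mean of all screened compounds plus 3 SD, cut at about 10% in these data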;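 also: 0% = DMSO wells and 100% = sodium butyrate wells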
DAX1 inh-2: inhibitors of human orphan nuclear receptor DAX1 (NR0B1); HEK293 Gal4-DAX1 luciferase reporter, luminescence; inhibition, % at 6.75 µM; AID 504766; 340,000 compounds, 0.99% hits;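 active = inhibition above the mean over all tested compounds plus 3 SD, cut at about 4.2% in these data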;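 also: 0% = DAX1-transfected cells with DMSO and 100% = empty-vector control cells with DMSO; inhibition shows as a rise in luminescence from relieved DAX1 repression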
Target sequence (P51843 207-470 limits assumed): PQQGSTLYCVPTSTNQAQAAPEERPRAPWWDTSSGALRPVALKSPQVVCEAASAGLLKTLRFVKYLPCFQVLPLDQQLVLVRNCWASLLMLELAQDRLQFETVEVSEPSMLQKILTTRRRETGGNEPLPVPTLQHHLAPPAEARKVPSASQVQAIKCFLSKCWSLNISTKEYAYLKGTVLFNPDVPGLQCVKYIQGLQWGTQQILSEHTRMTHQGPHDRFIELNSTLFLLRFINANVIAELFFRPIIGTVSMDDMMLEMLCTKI
ssDAF-12 act: S. stercoralis DAF-12 activation, primary screen; HEK293 ssDAF-12/GRIP1 lit1-tk-luc reporter, luminescence; % of 3 µM dafachronic acid response; activation, % at 6.8 µM; 370,000 compounds, 1% hits;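 active = activation above the mean over all tested compounds plus 3 SD, cut at about 0.9% in these data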;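 also: 0% = DMSO-only wells and 100% = 3 µM delta7-dafachronic acid wells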
DAX1 inh confirm: confirmation of human DAX1 (NR0B1) inhibitors | shares compounds with DAX1 inh-1 | HEK293T StAR-promoter luciferase reporter, SF-1/DAX-1 repression | inhibition, % at 6.8 µM | 2,400 compounds, 87% hits | AID 652134;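 active = inhibition above the average of every tested compound plus 3 SD, cut at about 3.8% in these data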;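 also: 0% = DAX-1 cells with DMSO and 100% = no DAX-1 control cells with DMSO; active compounds raise luminescence by relieving repression of the StAR reporter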
SF1 mutant ctr: nonselective inhibitor or artifact in SF-1 mutant DAX1 counter-screen | 2,400 compounds, 78% hits | shares compounds with DAX1 inh-1 | inhibition, % at 6.8 µM | HEK293 StAR-luciferase, SF-1 AF2 mutant, luminescence;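 active = inhibition above the mean of all tested compounds plus 3 SD, cut at about 3% in these data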;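 also: 0% = DAX-1 transfected cells with DMSO and 100% = cells without DAX-1 with DMSO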
LXRb hcDAF ctr: counter-screen for hcDAF-12 agonists: agonists of human LXR-beta. shares compounds with hcDAF-12 act. HEK293 Gal4-LXR tk-luc reporter, luminescence, 24 h; normalized: DMSO 0%, positive control 100%. activation, % at 6.8 µM. 3,400 tested, under 10 active. AID 743027;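 active = mean percent activation of the reporter above a cutoff set as the average over tested compounds plus their standard deviation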
Target sequence (P55055 whole entry, looked up, the tested form may be a part): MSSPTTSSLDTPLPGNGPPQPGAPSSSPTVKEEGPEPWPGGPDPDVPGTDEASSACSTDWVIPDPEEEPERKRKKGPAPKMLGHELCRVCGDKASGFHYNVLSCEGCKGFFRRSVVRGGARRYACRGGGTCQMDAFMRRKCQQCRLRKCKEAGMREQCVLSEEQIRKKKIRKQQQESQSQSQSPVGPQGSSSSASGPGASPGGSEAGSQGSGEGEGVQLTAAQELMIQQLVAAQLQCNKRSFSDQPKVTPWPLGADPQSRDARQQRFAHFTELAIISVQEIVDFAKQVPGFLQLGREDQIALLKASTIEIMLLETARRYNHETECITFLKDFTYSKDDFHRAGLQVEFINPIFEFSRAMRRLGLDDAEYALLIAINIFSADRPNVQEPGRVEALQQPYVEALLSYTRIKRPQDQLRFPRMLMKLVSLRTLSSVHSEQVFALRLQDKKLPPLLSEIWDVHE
hcDAF12 conf: hcDAF-12 agonism, confirmation assay; AID 743032; activation, % at 6.8 µM; HEK293 hcDAF-12 lit1-tk-luc reporter, luminescence; % of Δ7-dafachronic acid response; shares compounds with hcDAF-12 act; 3,400 compounds, 61% hits;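 active = mean activation across triplicate tests above the threshold derived from the earlier primary screen, cut at about 5.5% in these data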;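 also: 0% = DMSO only wells and 100% = 3 µM Δ7-dafachronic acid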
hgDAF12 conf: confirmation of H. glycines DAF-12 agonists | 3,300 compounds, 80% hits | activation, % at 6.8 µM | shares compounds with hgDAF-12 ag | HEK293 GAL4-hgDAF12 luciferase reporter, agonist mode; percent of butyrate response;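 active = mean activation over triplicate wells above the hit cutoff derived from the earlier primary screen, cut at about 11% in these data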;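 also: 0% = DMSO low control and 100% = 2 mM sodium butyrate high control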
LXRb DAF12 ctr: activates human LXR-beta, counter-screen for DAF-12 agonists; AID 743051; HEK293 Gal4-LXR luciferase reporter, 24 h; shares compounds with hgDAF-12 ag; activation, % at 6.8 µM; 3,300 tested, under 10 active;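 active = mean activation of the triplicate above a set limit carried over from the primary screen, none filed active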
* marks the source's active call; other numbers are inactive results; . = not tested or not shown; + = active, no number. Compounds with a hit are over-represented: about 4.1% of the library has one in this group of screens.

SMILES | DAX1 inh-1 | hcDAF-12 act | hgDAF-12 ag | DAX1 inh-2 | ssDAF-12 act | DAX1 inh confirm | SF1 mutant ctr | hgDAF12 conf | LXRb DAF12 ctr | others
CN1CC=C(c2ccccc2)N(c2ccccc2)C1=O | 0.0 | -1.4 | 1.7 | . | -0.5 | . | . | . | .
O=C(Nc1ccc(F)cc1)/C(Cl)=C/c1ccccc1 | 4.6* | 5.4 | 24.6* | 9.9* | 2.2* | 13.2* | 10.0* | 20.0* | 1.0
Cc1cc(C=C2C(=O)c3ccccc3C2=O)c(C)n1C | 0.0 | 2.1 | 4.3 | -1.4 | 0.0 | . | . | . | .
Cc1c(/C=C/C(=O)c2ccc(C(C)C)cc2)cnn1C | -0.8 | -2.1 | 2.5 | -0.3 | -2.0 | . | . | . | .
O=C(O)c1cc(NC(=O)c2ccc(Cl)c([N+](=O)[O-])c2)cc(C(=O)O)c1 | 1.0 | 0.2 | -0.5 | 0.6 | -0.7 | . | . | . | .
CC(=O)c1sc(NC(=O)c2ccccc2F)nc1C | 5.4* | 5.4 | 14.0* | -0.4 | 0.2 | 12.9* | 6.4* | 14.3* | 0.6
O=C(CCCCCCC(=O)Nc1ccccc1)NO | 32.6* | 11.9* | 40.6* | 12.7* | 2.0* | + | -5.5 | 41.2* | 0.5 | LXRb hcDAF ctr=0.5;hcDAF12 conf=7.0*
Cn1c(CCc2ccc(N)cc2)nc2ccccc21 | 6.1* | 2.0 | 15.2* | 3.0 | -0.9 | 9.5* | 5.0* | 14.5* | 0.5
CCN(CC(=O)Nc1ccccc1-c1ccccc1)Cc1nc2ccccc2c(=O)[nH]1 | -3.9 | -1.2 | 1.2 | -1.4 | -1.6 | . | . | . | .
O=C(N/N=C/c1cccc(O)c1)c1ccc2c(c1)OCCO2 | 19.4* | 12.8* | 18.2* | -1.4 | 1.1* | 17.2* | 9.4* | 18.3* | 1.1 | LXRb hcDAF ctr=1.5;hcDAF12 conf=8.5*
CCc1ccc2nc3nc(C)cc(C)c3c(N)c2c1 | 0.2 | 2.2 | 3.4 | 0.3 | -0.4 | . | . | . | .
CC(=NNC(=O)CSc1nnc(-c2ccccc2)n1-c1ccccc1)c1cccc([N+](=O)[O-])c1 | -1.7 | -3.7 | -2.6 | . | -1.8 | . | . | . | .
CCNC(=O)C[C@H]1CC[C@H]2[C@@H](COc3ccc(NC(=O)Nc4ccccc4)cc3C(=O)N2C)O1 | 1.9 | 1.7 | -3.3 | . | -1.2 | . | . | . | .
Cc1ccc(NC(=S)NC(=O)C2CCCCC2)c(Br)c1 | 9.8* | 6.3* | 18.1* | 2.7 | 0.3 | 7.8* | 7.2* | 15.2* | 0.7
O=S(=O)(Cc1cc(-c2ccccc2)no1)c1ccccc1 | 2.6 | -0.1 | 9.6 | -1.1 | -0.7 | . | . | . | .
CC(=O)Nc1cc2c(ccc3ccccc32)oc1=O | 0.0 | -1.5 | 2.6 | . | -0.6 | . | . | . | .
COc1ccc(-c2nc(-c3ccc(Br)o3)no2)cc1 | 7.3* | 3.7 | 16.8* | 3.5 | 1.3* | 14.0* | 3.5* | 16.4* | 1.1
N#C/C(=C\c1ccccn1)c1nc2ccccc2s1 | 0.5 | 2.5 | 4.2 | 1.2 | 0.2 | . | . | . | .
O=C(CNS(=O)(=O)c1ccc(Cl)s1)N1CCN(c2ccccn2)CC1 | -1.1 | -2.6 | -2.3 | . | -1.9 | . | . | . | .
COc1cc(C(=O)N/N=c2/sc3ccccc3n2C)cc(OC)c1OC | 0.4 | -1.5 | -1.4 | -0.3 | -1.7 | . | . | . | .
COCCCNc1nc2c(-c3ccc(Cl)cc3)nnn2c2ccccc12 | 0.7 | 3.2 | -1.4 | -0.3 | -1.3 | . | . | . | .
O=C1c2ccccc2C(=O)C1c1ccnc2ccccc12 | 5.3* | 24.1* | 21.1* | 2.3 | 5.1* | -2.0 | -4.0 | 7.7 | 1.0 | LXRb hcDAF ctr=1.5;hcDAF12 conf=17.5*
COC(=O)[C@]12C[C@H](CC(=O)NCC34CC5CC(CC(C5)C3)C4)C(=O)N(Cc3ccco3)C1=C[C@H](COCc1ccccc1)O[C@@H]2C | -0.4 | -2.8 | -0.3 | . | -1.1 | . | . | . | .
c1ccc2nc3c(nc2c1)CCCC3 | -0.2 | -1.3 | -0.5 | -0.4 | -0.7 | . | . | . | .
CCCc1cc(=O)n2[nH]c(NCc3c(Cl)cccc3Cl)nc2n1 | 0.3 | 1.9 | 4.7 | 0.4 | -0.2 | . | . | . | .
SMILES | DAX1 inh-1 | hcDAF-12 act | hgDAF-12 ag | DAX1 inh-2 | ssDAF-12 act | DAX1 inh confirm | SF1 mutant ctr | hgDAF12 conf | LXRb DAF12 ctr | others
CC1CCc2sc(C(=O)NCC3CCCO3)cc2C1 (centres undefined) | 7.2* | 2.8 | 14.9* | 3.8 | -0.1 | 9.9* | 6.5* | 13.1* | 0.6
Oc1ccc(-c2nnc(-c3ccc(O)cc3)nn2)cc1 | 5.5* | 6.5* | 15.0* | -0.9 | 0.8 | 13.1* | 8.4* | 21.1* | 1.1
CC(=O)NCc1ccc(-c2nc3ccccc3s2)cc1 | 6.9* | 4.0 | 15.5* | 0.7 | -0.8 | 15.7* | 6.7* | 15.1* | 0.6
C1=C(c2cn(-c3nc4ccccc4s3)nn2)CCCC1 | 11.5* | 11.9* | 20.4* | . | 0.6 | 12.0* | 5.8* | 20.1* | 0.8 | LXRb hcDAF ctr=1.6;hcDAF12 conf=8.5*
COc1cc(OC)cc(C(=O)NCC(=O)OCc2nc3ccccc3s2)c1 | 4.8* | 11.2* | 13.6* | 6.9* | 1.8* | 12.7* | 7.4* | 13.5* | 0.5 | LXRb hcDAF ctr=0.7;hcDAF12 conf=11.5*
COc1ccc(-c2cc3nc(C)cc(N)n3n2)cc1 | 5.4* | 14.9* | 19.5* | -3.1 | 2.4* | 18.4* | 8.9* | 19.2* | 1.1 | LXRb hcDAF ctr=1.9;hcDAF12 conf=12.8*
OCc1cn(-c2ccccc2)nc1-c1cc2ccccc2o1 | 5.8* | 3.9 | 14.4* | 4.7* | 1.1* | 15.0* | 12.1* | 15.3* | 0.8
COc1ccc(C(CCOC(=O)Oc2ccccc2)c2cc(OC)cc(OC)c2)cc1 (centres undefined) | -0.9 | -3.5 | 0.1 | . | -1.8 | . | . | . | .
CCOc1ccc2oc(C(=O)Nc3nccs3)c(C)c2c1 | 7.2* | 5.9* | 13.8* | 2.3 | -0.3 | 15.3* | 7.5* | 21.4* | 1.1
Cc1ccnc(NC(=O)COc2ccccc2[N+](=O)[O-])c1 | 4.9* | 7.4* | 14.3* | 0.4 | 1.1* | 12.5* | 5.2* | 11.5* | 0.9 | LXRb hcDAF ctr=1.3;hcDAF12 conf=4.1
